About 79,000 compounds went through this panel and 15% of them were active in at least one assay; those are over-represented in the sample as a whole. A number with no mark means an inactive call. Activity calls are given as the source filed them. No stated cut-off is given here; in the data, active means growth inhibition above about 70%; inactive means the rest.

Test [1] is described as follows: NCI Yeast Anticancer Drug Screen. Data for the rad50 strain (AID 155).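 Further: 0% = growth of vehicle-only cultures of the same strain.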 As to conditions: S. cerevisiae rad50 strain growth inhibition, active compounds read high. The gist of the method: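 Cells are treated with compound, grown, and their growth is then scored against vehicle-only cultures of the same repair-deficient yeast strain.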
Test [2] in a line: NCI Yeast Anticancer Drug Screen. Data for the mec2-1 strain (AID 157). As to conditions: S. cerevisiae mec2-1 strain, active compounds read high. A digest of the protocol: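 Compounds were applied to mec2-1 yeast cells. Their growth was then compared with that of vehicle-treated cultures to give growth inhibition.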
Test [3] can be described thus: NCI Yeast Anticancer Drug Screen. Data for the sgs1 mgt1 strain (AID 161).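 Further: 0% = growth of cultures given vehicle only.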 As to conditions: S. cerevisiae sgs1 mgt1 strain, active compounds read high. A digest of the protocol: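 Growth of a repair-deficient yeast mutant was monitored after compound treatment and expressed as inhibition relative to vehicle-treated cultures.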
Test [4] can be described thus: NCI Yeast Anticancer Drug Screen. Data for the cln2 rad14 strain (AID 165).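 Further: 0% = growth equal to vehicle treated cultures.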 As to conditions: S. cerevisiae cln2 rad14 strain, active compounds read high. A digest of the protocol: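 Strain: cln2 rad14 yeast, altered in cell cycle control and DNA damage repair. Read-out: growth inhibition vs vehicle.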
A short description of test [5]: NCI Yeast Anticancer Drug Screen. Data for the bub3 strain (AID 167). As to conditions: S. cerevisiae bub3 mutant strain, active compounds read high. The gist of the method:
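Part of a panel of yeast mutants defective in DNA damage repair or cell cycle regulation. Each strain is grown with compound, and inhibition is calculated relative to solvent-treated cultures.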

Test [6] in a line: NCI Yeast Anticancer Drug Screen. Data for the mlh1 rad18 strain (AID 175). As to conditions: S. cerevisiae mlh1 rad18 strain growth inhibition, active compounds read high. A digest of the protocol: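 A repair-deficient yeast strain is exposed to test compound, and growth is scored relative to vehicle-treated controls.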
Where [7] appears, read: at 5.0 µM (retest, dose inferred, filed as 0.5).
[8] abbreviates: at 50.0 µM (retest, dose inferred, filed as 5.0).

Regarding `COC(=O)c1n[nH]c(C(C)C)c1N=NN(C)C`, the growth inhibition was 29% in test [1] (setting [7]); 95% (active) in test [1] (setting [8]); 98.9% (active) in test [1] (at 50.0 µM); -35% in test [2] (setting [7]); 97% (active) in test [2] (setting [8]); 99.1% (active) in test [2] (at 50.0 µM). The growth inhibition in test [3] (setting [7]) was -27%; in test [3] (setting [8]), 96% (active); in test [3] (at 50.0 µM), 99% (active); in test [4] (setting [7]) it was -11%; in test [4] (setting [8]), 98% (active); in test [4] (at 50.0 µM), 99% (active). Further, the growth inhibition was -38% in test [5] (setting [7]); 96% (active) in test [5] (setting [8]); 98.3% (active) in test [5] (at 50.0 µM); -77% in test [6] (setting [7]); 96% (active) in test [6] (setting [8]); 99.2% (active) in test [6] (at 50.0 µM).
As for `Cc1ccc(S(=O)(=O)C(Br)CC(=O)c2ccccc2)cc1` (stereo unspecified), the growth inhibition is 64% in test [1] (setting [7]); 96% (active) in test [1] (setting [8]); 99% (active) in test [1] (at 50.0 µM); 67% in test [2] (setting [7]); 97% (active) in test [2] (setting [8]); 99.8% (active) in test [2] (at 50.0 µM). The growth inhibition in test [3] (setting [7]) was 67%; in test [3] (setting [8]), 97% (active); in test [3] (at 50.0 µM), 99.7% (active); in test [4] (setting [7]), 90% (active); in test [4] (setting [8]), 96% (active); in test [4] (at 50.0 µM) it was 99.5% (active). Besides, the growth inhibition in test [5] (setting [7]) was 59%; in test [5] (setting [8]) it was 97% (active); in test [5] (at 50.0 µM), 99.7% (active); in test [6] (setting [7]), 63%; in test [6] (setting [8]), 97% (active); in test [6] (at 50.0 µM) it was 99.3% (active).
As to `O=C(Nc1cccc2ccccc12)OCC1CCc2ccccc2C1` (stereo unspecified), the growth inhibition in test [1] (setting [7]) was -1%; in test [1] (setting [8]), 6%; in test [1] (at 50.0 µM), 12.9%; in test [2] (setting [7]), -6%; in test [2] (setting [8]), 2%; in test [2] (at 50.0 µM), 22.6%. Besides, the growth inhibition is -4% in test [3] (setting [7]); 17% in test [3] (setting [8]); 54.2% in test [3] (at 50.0 µM); -8% in test [4] (setting [7]); -9% in test [4] (setting [8]); 9.25% in test [4] (at 50.0 µM). For the same compound, the growth inhibition is -2% in test [5] (setting [7]); 29% in test [5] (setting [8]); 72.2% (active) in test [5] (at 50.0 µM); -5% in test [6] (setting [7]); 27% in test [6] (setting [8]); 31.1% in test [6] (at 50.0 µM).
For `O=C1c2cccc(S(=O)(=O)O)c2C(=O)c2cccc([N+](=O)[O-])c21`, the growth inhibition is 2% in test [1] (setting [7]); 30% in test [1] (setting [8]); 31.1% in test [1] (at 50.0 µM); 0% in test [2] (setting [7]); 31% in test [2] (setting [8]); 23% in test [2] (at 50.0 µM). The growth inhibition is 5% in test [3] (setting [7]); 45% in test [3] (setting [8]); 16.3% in test [3] (at 50.0 µM); -1% in test [4] (setting [7]); 28% in test [4] (setting [8]); -8.35% in test [4] (at 50.0 µM). Besides, the growth inhibition in test [5] (setting [7]) was -1%; in test [5] (setting [8]) it was 25%; in test [5] (at 50.0 µM), 16.6%; in test [6] (setting [7]), 6%; in test [6] (setting [8]) it was 40%; in test [6] (at 50.0 µM), 69.1%.
Take `CC(=O)OCC1OC(c2cccc3c2c2ccccc2n3S(=O)(=O)c2ccccc2)C(O)C1O` (stereo unspecified): the growth inhibition in test [1] (setting [7]) was 1%; in test [1] (setting [8]), 93% (active); in test [1] (at 50.0 µM), 17.4%; in test [2] (setting [7]), 1%; in test [2] (setting [8]), 97% (active); in test [2] (at 50.0 µM) it was -0.7%. Besides, the growth inhibition in test [3] (setting [7]) is -1%; in test [3] (setting [8]) it was 97% (active); in test [3] (at 50.0 µM), 7.15%; in test [4] (setting [7]), 2%; in test [4] (setting [8]), 98% (active); in test [4] (at 50.0 µM) it was 1.25%. The growth inhibition is 0% in test [5] (setting [7]); 98% (active) in test [5] (setting [8]); 7.8% in test [5] (at 50.0 µM); 1% in test [6] (setting [7]); 98% (active) in test [6] (setting [8]); 37.9% in test [6] (at 50.0 µM).
In the case of `COC(=O)c1ccccc1CC1Cc2cccc(C)c2C1=O` (stereo unspecified), the growth inhibition in test [1] (setting [7]) is -2%; in test [1] (setting [8]) it was 28%; in test [1] (at 50.0 µM), 65.2%; in test [2] (setting [7]) it was -3%; in test [2] (setting [8]) it was 47%; in test [2] (at 50.0 µM), 51%. For the same compound, the growth inhibition in test [3] (setting [7]) was 14%; in test [3] (setting [8]) it was 64%; in test [3] (at 50.0 µM) it was 67.6%; in test [4] (setting [7]), -2%; in test [4] (setting [8]), 11%; in test [4] (at 50.0 µM), 24.4%. Also, the growth inhibition in test [5] (setting [7]) was 5%; in test [5] (setting [8]), 80% (active); in test [5] (at 50.0 µM) it was 79.7% (active); in test [6] (setting [7]), 1%; in test [6] (setting [8]), 40%; in test [6] (at 50.0 µM), 76% (active).
With `Cc1ccccc1NC(=O)C1C(=O)N(c2ccccc2C)C(=O)/C1=N/O` (stereo unspecified), the growth inhibition in test [1] (setting [7]) was -21%; in test [1] (setting [8]) it was 3%; in test [1] (at 50.0 µM) it was -21.4%; in test [2] (setting [7]) it was 3%; in test [2] (setting [8]), 4%; in test [2] (at 50.0 µM) it was 2.95%. The growth inhibition in test [3] (setting [7]) is -4%; in test [3] (setting [8]), -19%; in test [3] (at 50.0 µM), -4.55%; in test [4] (setting [7]), -6%; in test [4] (setting [8]) it was 6%; in test [4] (at 50.0 µM), -26.6%. The growth inhibition in test [5] (setting [7]) is 0%; in test [5] (setting [8]), 1%; in test [5] (at 50.0 µM) it was -5.25%; in test [6] (setting [7]), -1%; in test [6] (setting [8]), -2%; in test [6] (at 50.0 µM) it was 3.65%.
